Lmaj promast: inhibitors of Leishmania major promastigote growth; Leishmania major promastigotes, resazurin fluorescence viability; inhibition, % at 10 µM; actives 9% (n = 200,000); in the data active means inhibition above about 50%;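 further: promastigotes grown with compound for 44 hours at 28 °C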
WT yeast gro inh: growth inhibition of WT yeast, mitochondrial fusion screen. mitochondrial fusion phenotypic screen, WT strain. AID 1362. actives 2.1% (n = 190,000). inhibition, % at 10 µM; in the data active means inhibition above about 58%; tested in S. cerevisiae
Calpain2 inh: blocks pig calpain II enzyme activity; purified calpain II, fluorogenic peptide substrate, 30 min; actives 0.37% (n = 220,000); inhibition, % at 16 µM; AID 1236;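 active means inhibition above about 50%, limit read from the data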
KCC2 mod: KCC2 (human) Cl- transport modulation; Q9H2X9; B-score of Tl+ flux slope (higher = more flux/activation; lower = inhibition) at 10 µM; KCC2 cells, thallium flux FluoZin-2 fluorescence; actives 2.2% (n = 190,000);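 active means thallium flux slope and its plate-corrected score both differing from the plate sample mean at a set confidence after two filtering rounds, in either direction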;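 further: slope of fluorescence scaled to starting intensity during 10 to 20 s after thallium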
ROMK primary: modulates human ROMK potassium channel activity; P48048; Tet-inducible ROMK, thallium flux fluorescence; actives lie on both sides; B-score at 10 µM; actives 2% (n = 130,000); AID 1918;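 active means signal ratio slope over the read window, or its plate-corrected B-score, at least 3 SD from the plate mean, either direction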;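 further: B-score of the F/F0 ratio slope over 7 to 12 s after thallium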
Each line names hits and unclear results; the compound was inactive in the other large screens. Compounds with a hit are over-represented: about 12% of the library has one in this group of screens.

FC(F)(F)c1ccc(Oc2ccc3ccccc3c2Br)nc1	WT yeast gro inh 81 (no result: ROMK primary)
CC(C)c1ccc(N(CC(=O)NCc2ccc(F)cc2)C(=O)c2csnn2)cc1	none (no result: KCC2 mod)
Cc1nn(C(C)(C)C)c(OC(=O)c2cccs2)c1Sc1ccccc1	WT yeast gro inh 83
Cc1cccc(C2Nc3ccccc3C(=O)N2CCc2ccccc2)n1 (stereo not drawn)	none (no result: KCC2 mod)
O=C(Nc1ccccc1)N1CCN(Cc2ccc(Cl)cc2)CC1	none (no result: ROMK primary)
CC1CN(S(=O)(=O)c2cccc(-c3csc(-c4ccccc4)n3)c2)CC(C)O1 (stereo not drawn)	Lmaj promast 97
O=C(c1ccc(S(=O)(=O)N2CCCCC2)cc1)N1CCc2ccccc2C1	none
Cc1ccc(C)c2c1[nH]c1ccccc12	none (no result: KCC2 mod)
O=C(CSCc1ccccc1)N1CCN(Cc2ccc3c(c2)OCO3)CC1	Lmaj promast 99, ROMK primary -2.9
CCOc1ccc(-n2c(N)c(C(=O)NCc3ccco3)sc2=S)cc1	none (no result: ROMK primary)
COc1ccc(CN(CCC(c2ccccc2)C2CCOC(C)(C)C2)C(C)=O)cc1 (stereo not drawn)	Lmaj promast 83
COc1ccc(-c2cc(C(=O)Nc3nc4ccccc4s3)c3ccccc3n2)cc1OC	Lmaj promast 98
COc1ccccc1-c1c(NC(=O)c2ccco2)n(C)c2ccccc2c1=O	none (no result: Lmaj promast, WT yeast gro inh, ROMK primary)
COC(=O)CSc1nc(C)cc(C)c1C#N	none
CCOC(=O)C1=C(c2ccccc2)NC(N)=NC1c1ccc(OCc2ccc(Cl)cc2)c(OC)c1 (stereo not drawn)	none (no result: Lmaj promast, WT yeast gro inh)
O=C(C1COc2ccccc2O1)N1CCN(Cc2ccc3c(c2)OCO3)CC1 (stereo not drawn)	Lmaj promast 89 (no result: ROMK primary)
C[n+]1ccc(/C=C/c2ccccc2O)c2ccccc21	Lmaj promast 98.8, WT yeast gro inh 64.6
OCCNc1nc(Nc2ccc(Br)cc2)nc2ccccc12	Lmaj promast 100.5
CCCCCNCc1ccc(OCc2ccc(Cl)nc2)c(OC)c1	Lmaj promast 100
CCCN(CC(=O)Nc1ccc(Cl)cc1Cl)C(=O)/C=C/c1ccco1	none (no result: ROMK primary)
CCn1c2ccccc2c2nnc(SCC(=O)N(C)C3CCS(=O)(=O)C3)nc21 (stereo not drawn)	Lmaj promast 66.1 (no result: ROMK primary)
Cc1[nH]n(C2=NCCS2)c(=O)c1N=Nc1ccccc1	Lmaj promast 79.6
CCc1[nH]nc(C(=O)N2CCCC(CCC(=O)N3CCN(c4ccccn4)CC3)C2)c1C (stereo not drawn)	none (no result: KCC2 mod)
CCC(C)NCCOc1cc(C)cc(C)c1C (stereo not drawn)	none
Cc1cccc(-n2ccnc2CN2CCN(C(C)C)C(CCO)C2)c1 (stereo not drawn)	none (no result: Lmaj promast, WT yeast gro inh, ROMK primary)
COc1cccc(C2C(C(=O)Nc3nc4ccccc4s3)=C(C)NC3=C2C(=O)CC(C)(C)C3)c1OC (stereo not drawn)	Lmaj promast 58
COc1ccc(N(Cc2cc3cccc(C)c3[nH]c2=O)C(=O)C2CCCO2)cc1 (stereo not drawn)	none (no result: Lmaj promast, WT yeast gro inh)
O=C(c1ccco1)N1CCN(Cc2cn[nH]c2-c2cccc3ccccc23)CC1	none (no result: Lmaj promast, WT yeast gro inh, ROMK primary)
Cc1ccc(N2CC(C(=O)OCc3ccccc3)CC2=O)cc1 (stereo not drawn)	KCC2 mod -4.26
CCOC(=O)Cn1c2c(c(=N)c3c1CCC3)CCC2	none (no result: KCC2 mod, ROMK primary)
COc1cc(/C=C(\C#N)c2nc3ccc(C)cc3[nH]2)c([N+](=O)[O-])cc1OC	Lmaj promast 98 (no result: KCC2 mod)
Cc1ccc(-n2cccn2)c(CN2CCCC(C(=O)c3sccc3C)C2)c1 (stereo not drawn)	Lmaj promast 87 (no result: KCC2 mod)
COc1cccc(CC2(CO)CCCN(Cc3ccc4c(c3)OCCO4)C2)c1 (stereo not drawn)	Lmaj promast 53 (no result: KCC2 mod)
CC(C)(C)NC(=O)C(c1ccncc1)N(Cc1ccc(F)cc1)C(=O)c1ccc(-c2ccccc2)[nH]1 (stereo not drawn)	Lmaj promast 98.5
Cc1cccc(C)c1Nc1c(-c2ccsc2)nc2ncccn12	Lmaj promast 80.2
COc1ccc(C(=O)NCc2nnc(SCC(=O)NO)n2Cc2ccccc2)cc1	none
Cc1ccccc1NC(=S)NCCc1c[nH]c2ccccc12	Lmaj promast 81
Cc1ccc(-n2cc(C(=O)c3ccc(N4CCN(C)CC4)cc3)nn2)cc1Cl	Lmaj promast 100.5
CCOc1ccccc1OCC(=O)Nc1ccc(S(=O)(=O)N(C)C)cc1	WT yeast gro inh 69.0 (no result: ROMK primary)
c1ccc(CN2CCC(N3CCN(Cc4ccc5c(c4)OCO5)CC3)CC2)cc1	none (no result: Lmaj promast, WT yeast gro inh, ROMK primary)
COc1cccc(CC(=O)Nc2nc3c(s2)C(=O)CC(C)(C)C3)c1	none
CCOC(=O)C1CCN(Cc2ccc(F)cc2F)CC1	Lmaj promast 89 (no result: ROMK primary)
Cc1nnsc1-c1nnc(SCC(=O)c2ccc(F)cc2)n1C1CC1	none (no result: Lmaj promast, WT yeast gro inh)
O=S1(=O)CCC(N=Nc2c(O)n(Cc3ccccc3)c3ccccc23)C1 (stereo not drawn)	none (no result: Lmaj promast, WT yeast gro inh, ROMK primary)
O=C(N/N=C/c1ccc(-c2ccccc2[N+](=O)[O-])o1)c1cncc(Br)c1	Lmaj promast 98
CC1=CC2CC1C1C(=O)N(c3ccc(S(=O)(=O)Nc4nc(C)cc(C)n4)cc3)C(=O)C21 (stereo not drawn)	Lmaj promast 52.0 (no result: ROMK primary)
Cc1cc(-c2nnc(SCC(=O)Nc3ccccc3Cl)n2C)no1	none (no result: Lmaj promast, WT yeast gro inh, ROMK primary)
COc1ccc2nccnc2c1[N+](=O)[O-]	none (no result: Lmaj promast, WT yeast gro inh, ROMK primary)
CC1=NN(c2ccccc2)C(=O)C1N=Nc1ccc(S(N)(=O)=O)cc1 (stereo not drawn)	none (no result: Lmaj promast, WT yeast gro inh, ROMK primary)
Cn1ccc(NC(=O)Nc2cccc([N+](=O)[O-])c2)n1	none
O=[N+]([O-])c1cc(-c2nc(-c3ccncc3)no2)cc([N+](=O)[O-])c1	Lmaj promast 94
O=c1c2cccnc2[nH]c(=S)n1Cc1ccccc1	KCC2 mod 5.5 (no result: ROMK primary)
COC(=O)c1sc(NC(=S)NC(=O)c2ccccc2)nc1C	KCC2 mod 35.3 (no result: ROMK primary)
CC(=O)N(C)c1ccc(OCC(O)Cn2c(C)nc3ccccc32)cc1 (stereo not drawn)	none
S=C1NCCc2ccc(Cl)cc2C1c1ccccc1Cl (stereo not drawn)	WT yeast gro inh 67.9 (no result: ROMK primary)
Clc1ccc2nc(N3CCNCC3)nc(-c3ccccc3)c2c1	Lmaj promast 101 (no result: Calpain2 inh)
CCc1ccc(/C=C2\Oc3cc(OC(=O)N4CCOCC4)ccc3C2=O)cc1	Lmaj promast 93
COC(=O)C1C(=O)NCC1c1ccccc1 (stereo not drawn)	WT yeast gro inh 94
CCN1CCN(c2ncc3c(n2)CC(c2cc(OC)c(OC)c(OC)c2)CC3=O)CC1 (stereo not drawn)	Lmaj promast 100 (no result: KCC2 mod)
Cc1onc(-c2ccccc2)c1C(=O)N/N=C/C(Br)=C/c1ccccc1	WT yeast gro inh 82
O=c1[nH]c(-c2ccc(Cl)cc2)nc(=S)[nH]1	none (no result: Lmaj promast, WT yeast gro inh)
CCOc1c(Br)cc(/C=N\NC(=O)c2ccccc2)cc1OC	none
Cc1ccc(S(=O)(=O)c2c(C(=O)c3ccccc3)cnc3cc4c(cc23)OCCO4)cc1	none (no result: ROMK primary)

Bioassay records deposited in PubChem BioAssay by several laboratories.
